HepG2 tox = qHTS for Inhibitors of TGF-b: Cytotox Counterscreen; HepG2 CAGA-GFP viability, ATP luminescence, 18 h; Potency, µM (top dose mostly 46.1 µM), for inactives: at the highest dose activity change, negative = cytotoxicity, usual class: cytotoxic; 0.76% of 410,000 active; AID 588856, 2011
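HepG2 CAGA-GFP cells (1000/well, DMEM with 1% FBS) received compound, then TGF-beta at 500 pg/mL final, and were incubated 18 hours at 37 degrees C. Viability was read by CellTiter-Glo luminescence. Media-only wells were set as complete cell-killing and DMSO as no toxicity.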
TGFb inhibitor = qHTS for Inhibitors of TGF-b; HepG2 CAGA-GFP TGF-b/SMAD3 reporter, GFP fluorescence, 18 h; TGF-beta stimulated, 500 pg/mL final; Potency, µM (titrated, usually from 46.1 µM), for inactives: at the top dose activity, negative = inhibition, usual class: inhibitors; 1.2% of 410,000 active; also: % is scaled to controls: 0 for no effect and ±100 for the full control effect; nearly all actives have a fitted effect of over 65% in size
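Per well, imaged GFP fluorescence of HEPG2 CAGA-GFP cells gives the signal; cells get compound, then TGF-beta (500 pg/mL final), 18 h at 37 degrees C; %Activity versus -TGF-beta and +DMSO controls.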
DT40 TDP1 CPT = qHTS for Inhibitors of human tyrosyl-DNA phosphodiesterase 1 (TDP1): qHTS in cells in presence of CPT. chicken DT40 Tdp1-/-;hTDP1 cells + 20 nM CPT, ATP luminescence, 48 h. Potency, µM (top dose mostly 46.2 µM), for inactives: at the highest dose activity change, negative = growth inhibition, actives largely listed as inhibitors. 12% of 420,000 active; also: % is scaled to controls: 0 for no effect and ±100 for the full control effect; nearly all actives have a fitted effect of over 55% in size
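Chicken DT40 Tdp1-/- cells stably complemented with human TDP1 were seeded at 400 cells/well in medium containing 20 nM camptothecin, exposed to pin-transferred compounds, and grown at 37 °C for at least 48 hr. Viability was read as ATP luminescence.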
DT40 TDP1 no CPT = qHTS for Inhibitors of human tyrosyl-DNA phosphodiesterase 1 (TDP1): qHTS in cells in absence of CPT. DT40 Tdp1-/- hTDP1 cells, no CPT, ATP luminescence, 48 h. Potency, µM (top dose mostly 46.2 µM), for the others: top-dose activity change, negative = growth inhibition, usual class: inhibitors. 15% of 420,000 active; also: % is scaled to controls: 0 for no effect and ±100 for the full control effect; nearly all actives have a fitted effect of over 55% in size
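DT40 Tdp1-/-;hTDP1 cells, no CPT (DMSO vehicle only), 400 cells/well; compounds pin-transferred; ≥48 hr, 37 °C; CellTiter-Glo 30 min RT dark, luminescence read.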
ATXN2 expr inh = Primary qHTS for Inhibitors of ATXN expression; 0.72% of 360,000 active; HEK-293 ATXN2-luciferase reporter, luminescence, 24 h; AID 1745845, 2022; Potency, µM (series often up to 57 µM), without a hit: top-dose activity change, negative = inhibition, usual class: inhibitors; also: % is scaled to controls: 0 for no effect and ±100 for the full control effect; nearly all actives have a fitted effect of over 55% in size
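ATXN2-luciferase reporter cells (luciferase flanked by upstream and downstream ATXN2 gene portions) were treated 24 h at 37 °C with compounds at up to 57 uM. SteadyGlo luminescence gave expression; GF-AFC fluorescence gave viability.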
ATXN viability = Viability Counterscreen for Primary qHTS for Inhibitors of ATXN expression | S2 cells (HEK-293 line with an ATXN2-luciferase reporter) viability, CellTiter-Fluor protease fluorescence, 24 h | Potency, µM (top dose mostly 56.7 µM), hits mostly cytotoxic | 0.49% of 400,000 active | AID 651635, 2014; also: nearly all actives have a fitted effect of over 40% in size
* marks the source's active call; other numbers are inactive results. Most compounds without a hit are left out; they make up all but 17% or so of the library. Calls follow the shape of the dose curve; as a rule, active = well fitted curve in the direction sought with a large enough effect; inconclusive = small, poorly fitted or top-dose-only effect, or another doubt; inactive = no such curve, though single readings can be large; an effect the other way counts as inactive or inconclusive. Potency is read from the fitted curve at half-maximal effect.

Results for CCN1C(N(C)C)=NC[C@@H]1Cc1ccccc1 ?
HepG2 tox: 1.2%; TGFb inhibitor: inconclusive; DT40 TDP1 CPT: 0.3%; DT40 TDP1 no CPT: -11.6%; ATXN2 expr inh: 2.8%; ATXN viability: inactive

How did CCCCNC(=O)C1(C)CCCCN1Cc1ccc2ccccc2c1 (centres undefined) do in these assays?
HepG2 tox: -4.7%; TGFb inhibitor: inconclusive; DT40 TDP1 CPT: 23.1µM*; DT40 TDP1 no CPT: inconclusive; ATXN2 expr inh: -24.1%; ATXN viability: inactive

How did O=Cc1cn(-c2ccccc2)nc1-c1ccncc1 do in these assays?
HepG2 tox: -12.7%; TGFb inhibitor: -2.4%; DT40 TDP1 CPT: inconclusive; DT40 TDP1 no CPT: 23.1µM*; ATXN2 expr inh: -0.7%; ATXN viability: inconclusive

Results for CC(NC(=O)Nc1ccc(F)cc1)C(c1cccs1)N1CCCC1 (centres undefined) ?
HepG2 tox: 8.0%; TGFb inhibitor: 2.6%; DT40 TDP1 CPT: 18.2%; DT40 TDP1 no CPT: 3.1%; ATXN2 expr inh: 1.9%; ATXN viability: inactive

How did CCOc1ccccc1CNCc1c(C(=O)O)n(Cc2ccccc2)c2cc(OC)ccc12 do in these assays?
HepG2 tox: 7.2%; TGFb inhibitor: inconclusive; DT40 TDP1 CPT: inconclusive; DT40 TDP1 no CPT: 13µM*; ATXN2 expr inh: 12.2%; ATXN viability: inconclusive

How did CCn1cc(C(=O)N2CCN(c3cc(C)ccc3C)CC2)c(=O)c2cc(S(=O)(=O)N3CCCCC3)ccc21 do in these assays?
HepG2 tox: -17.4%; TGFb inhibitor: 13.7%; DT40 TDP1 CPT: -4.7%; DT40 TDP1 no CPT: -9.5%; ATXN2 expr inh: -10.4%; ATXN viability: inactive

How did COc1cc(OC)c(C2=NOC(C(=O)NCc3cccnc3)C2)cc1Cl (centres undefined) do in these assays?
HepG2 tox: -12.7%; TGFb inhibitor: 3.4%; DT40 TDP1 CPT: inconclusive; DT40 TDP1 no CPT: 14.6µM*; ATXN viability: inactive

What do the screens show for `Cc1ccc(CNC(=O)C2CCC(CNS(=O)(=O)c3cccs3)CC2)cc1` (centres undefined)?
HepG2 tox: -9.5%; TGFb inhibitor: 0.0%; DT40 TDP1 CPT: -9.7%; DT40 TDP1 no CPT: -18.7%; ATXN2 expr inh: -17.5%; ATXN viability: inactive

Results for c1ccc(CCCNCCCn2cnc3c(OCc4ccccc4)ncnc32)cc1 ?
HepG2 tox: -100.5%; TGFb inhibitor: inconclusive; DT40 TDP1 CPT: 10.3µM*; DT40 TDP1 no CPT: 11.6µM*; ATXN2 expr inh: inconclusive; ATXN viability: 25.1µM*

What do the screens show for `COc1ccc(OC)c(NC(=O)c2nnn(Cc3ccc(Br)cc3F)c2N)c1`?
HepG2 tox: -20.6%; TGFb inhibitor: -2.4%; DT40 TDP1 CPT: 8.2µM*; DT40 TDP1 no CPT: 18.4µM*; ATXN2 expr inh: -7.5%; ATXN viability: inactive

What do the screens show for `O=C(N/N=C\c1ccc(F)cc1)c1csnn1`?
HepG2 tox: 8.3%; TGFb inhibitor: -19.9%; DT40 TDP1 CPT: -25.0%; DT40 TDP1 no CPT: -20.2%; ATXN2 expr inh: 17.4%; ATXN viability: inactive

What do the screens show for `O=[N+]([O-])c1ccc(COc2ccc(CN3CCCC3)cc2)cc1`?
HepG2 tox: -22.2%; TGFb inhibitor: 7.9%; DT40 TDP1 CPT: 16.4µM*; DT40 TDP1 no CPT: 18.4µM*; ATXN2 expr inh: -0.1%; ATXN viability: inactive

What do the screens show for `CC(=O)Nc1ccc(S(=O)(=O)NCC(=O)OCC(=O)N2CCN(c3ccccc3)CC2)cc1`?
HepG2 tox: -17.9%; TGFb inhibitor: -22.4%; DT40 TDP1 CPT: -13.2%; DT40 TDP1 no CPT: -8.6%; ATXN2 expr inh: -11.9%; ATXN viability: inactive

From PubChem
